This is a sample that favours compounds with a hit; in the whole collection about 6.8% have one here.
Pf Dd2 inh = blocks growth of Plasmodium falciparum Dd2 parasites | activity change, % at 10 µM | P. falciparum Dd2 growth, SYBR Green, 72 h; active compounds read low | 2.3% of 94,000 active | AID 1159554; in the data active means activity change below about -80%
C diff HTS = blocks growth of Clostridium difficile; AID 1259249; growth activity, negative = inhibition, % at 16 µg/mL (by protocol); Clostridium difficile clinical isolate growth, OD600, 24 h; active compounds read low; 0.25% of 86,000 active;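 active means mean growth activity at or below -80% and every replicate also at or below -80%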;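 further: 0% = DMSO wells and -100% = levofloxacin 16 µg/mL wells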
Tcruzi prolif = T. cruzi proliferation inhibition; T. cruzi beta-gal in NIH3T3, GalScreen luminescence, 90 h; inhibition, % at 8.34 µM; 5.9% of 77,000 active;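 active means mean inhibition above about 93%, with at least 55% of replicates each passing it, limit read from the data, passing the limit was not always enough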
The depositor's hits bear a star; ? = inconclusive; . = not tested or not shown; ! = a repeat was not active.

SMILES	Pf Dd2 inh	C diff HTS	Tcruzi prolif
CO[C@@H]1CN(C)C(=O)c2cc(NC(=O)C3CCCCC3)ccc2OC[C@@H](C)N(Cc2cccnc2)C[C@@H]1C	.	.	63
COc1ccc(CN(C)C[C@H]2Oc3ccc(NS(=O)(=O)c4ccc(F)cc4)cc3C(=O)N([C@@H](C)CO)C[C@@H]2C)cc1	5	-3	-9
COc1ccccc1-c1cnc2c(c1)C(=O)N([C@H](C)CO)C[C@H](C)[C@@H](CN(C)Cc1cncnc1)O2	1	6	-9
CCC(=O)N1CCC2(CC1)CN(CC1CCCCC1)[C@@H](CO)c1c2c2ccc(OC)cc2n1C	-85*	3	.
Cc1noc(C)c1S(=O)(=O)Nc1ccc2c(c1)CC(=O)N([C@H](C)CO)C[C@H](C)[C@H](CN(C)C(=O)Nc1ccc(C(F)(F)F)cc1)O2	11	-15	67
C[C@H](CO)N1C[C@H](C)[C@@H](CN(C)C(=O)c2ccccc2)OCCCC[C@H](C)Oc2ccc(NS(=O)(=O)c3cccs3)cc2C1=O	5	8	58
C[C@@H]1CN([C@H](C)CO)C(=O)CCCn2cc(nn2)CO[C@@H]1CN(C)S(=O)(=O)c1ccc(-n2cccn2)cc1	59	6	.
C[C@@H]1CN([C@@H](C)CO)C(=O)c2cc(NC(=O)c3ccccc3)ccc2O[C@@H](C)CCCCO[C@@H]1CN(C)S(=O)(=O)c1ccc(F)cc1	-81*	8	.
COc1cccc(S(=O)(=O)N(C)C[C@H]2OCc3ccccc3-c3c(n(C)c4ccccc34)C(=O)N([C@@H](C)CO)C[C@@H]2C)c1	-83*	2	35
C[C@@H]1CN([C@H](C)CO)C(=O)c2cc(NC(=O)Nc3cccc4ccccc34)ccc2O[C@@H]1CN(C)S(=O)(=O)c1cccs1	9	.	6
C[C@H](CO)N1C[C@H](C)[C@@H](CN(C)C(=O)Nc2ccc(C(F)(F)F)cc2)OCCCC[C@H](C)Oc2ccc(NC(=O)Nc3ccc(F)cc3)cc2C1=O	-38	2	119*
COc1ccc(S(=O)(=O)N(C)C[C@@H]2Oc3cc(C#CC4CCCCC4)ccc3S(=O)(=O)N([C@H](C)CO)C[C@H]2C)cc1	-86*	.	39
Cc1noc(C)c1NC(=O)Nc1ccc2c(c1)C(=O)N([C@@H](C)CO)C[C@@H](C)[C@@H](CN(C)Cc1ccc(C(F)(F)F)cc1)O2	16	39	-31
COc1ccc(NC(=O)N2CC[C@@H]3[C@H]2c2cc(Br)ccc2N(C)[C@@H]3CO)cc1	1	-100*	66
CCCC(=O)N1CC2(CCN(C(=O)Nc3cccc(F)c3)CC2)c2c(n(C)c3cc(OC)ccc23)[C@H]1CO	-86*	1	.
COc1ccccc1-c1ccc2n(c1=O)C[C@@H]1[C@@H](CO)[C@H](C(=O)Nc3nccs3)N(C)[C@H]21	19	-2	.
COc1ccccc1-c1ccc2c(c1)O[C@H](CN(C)C)[C@H](C)CN([C@@H](C)CO)S2(=O)=O	-2	-1	75
C[C@H](O)C#Cc1ccc2c(c1)O[C@@H](CN(C)C(=O)c1ccccc1)[C@@H](C)CN([C@@H](C)CO)S2(=O)=O	-39	-2	17
COc1ccc(COCC23Oc4ccccc4[C@H]([C@H]2CO)n2c(c4c(c(C(C)=O)c2=O)C(=O)N(C)C4=O)N3C)cc1	.	-1	.
C[C@H](CO)N1C[C@H](C)[C@@H](CN(C)S(=O)(=O)c2ccc(F)cc2)Oc2ccc(NC(=O)Nc3cccc4ccccc34)cc2C1=O	-16	2	19
C[C@H]1CN([C@@H](C)CO)C(=O)c2c(c3ccccc3n2C)-c2ccccc2CO[C@H]1CN(C)Cc1ccc(-c2ccccc2)cc1	-88*	9	.
COc1cccc(C(=O)N2C[C@@H]3[C@H](c4ccccc42)[C@H](CO)N3C(=O)c2ccccc2)c1	5	-6	63
C[C@H]1CN([C@@H](C)CO)C(=O)c2cccc(NC(=O)Nc3cccc4ccccc34)c2O[C@H]1CN(C)Cc1ccc(C(=O)Nc2ccccc2N)cc1	?	11	.
C[C@@H]1CCCCO[C@H](CN(C)Cc2ccccc2)[C@H](C)CN([C@@H](C)CO)C(=O)c2cc(NC(=O)Nc3ccc(F)cc3)ccc2O1	-84*	8	76
COc1ccc(CN(C)C[C@@H]2Oc3ccc(NC(=O)Cc4cn(C)c5ccccc45)cc3C(=O)N([C@H](C)CO)C[C@@H]2C)cc1	-32	1	39
SMILES	Pf Dd2 inh	C diff HTS	Tcruzi prolif
C[C@@H]1CN([C@H](C)CO)S(=O)(=O)c2ccc(C3=CCCC3)cc2O[C@H]1CN(C)Cc1ccccc1	-55	10	93
Cc1cccc(-c2ccc([C@@H]3[C@@H](CO)N4CCCCN(CCC(F)(F)F)C[C@H]34)cc2)c1	-76	49	84
CN(C)C(=O)[C@]1(Cc2ccccc2N=[N+]=[N-])N=C(c2ccc(OCCCO)cc2)O[C@@H]1c1ccccc1	.	2	.
C[C@@H]1CN([C@@H](C)CO)C(=O)Cc2cc(NC(=O)CCCN(C)C)ccc2O[C@H]1CN(C)Cc1ccc(C(=O)Nc2ccccc2N)cc1	-12	-6	.
C[C@H]1CN([C@@H](C)CO)C(=O)c2cccc(NC(=O)CCCCCC(=O)Nc3ccccc3N)c2O[C@@H]1CN(C)C(=O)Nc1ccc2c(c1)OCO2	-19	0	.
O=C(Nc1ccc(C(F)(F)F)cc1)N1[C@@H]2CNC[C@H]1C2c1ccc(-c2ccccc2)cc1 (stereo partly specified)	-29	-99*!	.

High-throughput results: PubChem, Broad Institute
